Screening data as filed in PubChem BioAssay.
Rows were chosen to be rich in hits. Some 3.3% of all compounds tested hit in one or more screens of this group.
TLR9-MyD88 inh = blocks human TLR9 binding to MyD88; Q9NR96+Q99836; CHO BLA complementation TLR9-MyD88, CCF4 FRET ratio; inhibition, % at 4.98 µM; 340,000 tested, 0.21% active; AID 504734;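 active = inhibition above the mean over all tested compounds plus 3 SD, cut at about 21% in these data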;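 also: 0% = DMSO only wells and 100% = clavulanate BLA inhibitor control wells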
rCAG binder = r(CAG) repeat RNA binding. TO-PRO-1 dye displacement fluorescence. inhibition, % at 3 µM. 370,000 tested, 1.3% active;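 active = inhibition above the plate cutoff, the mean of all test compounds on that plate plus 3 SD, cut at about 35% in these data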;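 also: 0% = DMSO alone and 100% = 100 µM mitoxantrone as full dye displacement; higher means more dye released from RNA so lower well fluorescence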
ABHD5-PLIN5 inh = inhibitors of human ABHD5-perilipin-5 interaction | Q00G26+Q8WTS1 | Split G. princeps luciferase complementation, luminescence, 4 h | inhibition, % at 4 µM | 360,000 tested, 0.78% active | AID 602281;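 active = inhibition above the mean inhibition across every tested compound plus 3 SD, cut at about 22% in these data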;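 also: 0% = DMSO only wells and the 100% control is not disclosed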
TLR4-MyD88 BLA = inhibitors of human TLR4-MyD88 binding; inhibition, % at 8.4 µM; AID 861; HeLa CL3-4 TLR4/MyD88 BLA complementation, FRET ratio; 200,000 tested, 0.18% active; O00206+Q99836; in the data active = inhibition above about 25%;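 also: 0% = vehicle and 100% = reference inhibitor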
NOD2 RIPK2 PPI = inhibitors of human NOD2-RIPK2 interaction. O43353. CHO BLA complementation NOD2-RIPK2, CCF4 ratio. inhibition, % at 4.98 µM. 360,000 tested, 0.38% active; in the data active = inhibition above about 21%;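 also: 0% = vehicle only and 100% = reference blocker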
PRMT1 FP inh = inhibitors of human PRMT1; Q99873; AID 652257; 370,000 tested, 1.3% active; recombinant PRMT1, activity-based probe fluorescence polarization; inhibition, % at 2.79 µM;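 active = inhibition above about 21% made by adding two undisclosed values, limit read from the data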
An asterisk follows results filed as active; . = no result shown.

SMILES	TLR9-MyD88 inh	rCAG binder	ABHD5-PLIN5 inh	TLR4-MyD88 BLA	NOD2 RIPK2 PPI	PRMT1 FP inh
CN(CCOc1ccc(Cl)cc1)C(=O)C1CCN(C(=O)c2ccc(F)cc2)CC1	-12	-9	3	.	-7	-4
CC(C)c1ccc(S(=O)(=O)/N=C2\C=C(NS(=O)(=O)c3ccccc3)C(=O)c3ccccc32)cc1	-5	68*	-13	.	-9	-5
Cc1cc2c(SCc3ccccc3Cl)nc(N)nc2nc1C	-6	24	6	.	3	24*
C/C(=N\NC(=O)c1ccc(Br)cc1)C1C(=O)c2ccccc2C1=O	5	48*	-1	-20	-2	0
O=C(N/N=C/c1ccco1)c1cc(-c2cccc3ccccc23)n[nH]1	1	13	4	22	-5	6
O=C(N/N=C/c1sc2ccccc2c1O)c1cccc2ccccc12	17	13	-5	7	14	55*
O=C(O)c1ccc(CSCc2c(F)cccc2Cl)o1	6	2	5	0	-8	0
O=C1N(CCCO)CCC12CCCCC2	.	1	.	.	.	1
O=[N+]([O-])/C=C/c1c(OCc2ccccc2)ccc2ccccc12	27*	.	84*	13	82*	.
COc1ccc(S[C@]2(C(=O)N3CCN(c4ncccn4)CC3)CC(=O)N(C(=O)c3ccccc3)[C@@H]2c2ccc(OC)cc2)cc1	.	15	.	.	.	24*
CCc1ccc(N2C(=O)C(Cl)=C(N3CCOCC3)C2=O)cc1	-10	0	12	4	0	15
O=C(/C=C/c1ccco1)NC(=S)Nc1ccccc1	5	12	9	.	4	23*
O=C1c2cc(O)c(O)cc2S(=O)(=O)C1c1ccccc1 (configuration not stated)	-2	6	4	.	-3	24*
CCOc1ccccc1-n1c(=S)sc2c(=O)n(-c3ccc(C)cc3)c(=S)[nH]c21	5	9	-6	-21	2	73*
COc1ccc(C(CC(=O)c2ccc(C)cc2)Sc2ccccc2N)cc1 (configuration not stated)	-9	6	-4	.	7	24*
O=C(Cn1c(=O)n(Cc2ccco2)c(=O)c2c3c(sc21)CCCCC3)c1ccccc1	3	.	51*	-10	3	.
CCOc1ccc(C(=O)N/N=C(/C)C2C(=O)c3ccccc3C2=O)cc1	3	6	1	-12	-13	-1
O=S(=O)(O)c1cc(O)c2c(O)c(N=Nc3cc(Cl)ccc3O)c(S(=O)(=O)O)cc2c1	-2	.	24*	.	-7	.
COc1ccc(-c2cc(NC=O)c3ncc(-c4cnn(C)c4)n3c2)cc1	.	5	-5	.	-3	18
Cc1cc(-c2csc(NC(=O)c3ccc(C#N)cc3)n2)c(C)n1Cc1ccco1	-1	59*	13	-14	-7	37*
O=C(CSC1=NCCS1)Nc1nc2ccccc2s1	-10	3	-6	4	7	42*
O=C(NCc1ccco1)c1ccc(COCC(F)(F)C(F)F)cc1	-8	41*	0	-9	-1	-2
OC[C@@H]1CN(Cc2ccc(-c3ccccc3)cc2)C[C@H](n2cnc3c(NCc4ccncc4)ncnc32)O1	.	7	2	.	-15	0
CCC(=O)Oc1ccc(C(=O)Nc2ccc3c(c2)C(=O)N(C2CCCCC2)C3=O)cc1	6	2	2	-7	-5	-2
CCOc1cc(C(=O)OCC(=O)N(C)c2ccccc2)cc(OCC)c1OCC	-6	-2	-3	.	2	0
SMILES	TLR9-MyD88 inh	rCAG binder	ABHD5-PLIN5 inh	TLR4-MyD88 BLA	NOD2 RIPK2 PPI	PRMT1 FP inh
CCCCCC(=O)N1CC2(CC(c3cccc(NC(=O)CC)c3)=NO2)C[C@H]1C(N)=O (some centres not stated)	-10	2	11	.	6	4
N#Cc1ccc(COC(=O)CC(NC(N)=O)c2ccc(Cl)cc2)cc1 (configuration not stated)	-9	0	6	.	-4	-2
Cc1nc2sc(C(c3ccco3)N3CCN(C(c4ccccc4)c4ccccc4)CC3)c(O)n2n1 (configuration not stated)	2	13	7	-12	1	24*
CC1=C(C(=O)OCc2ccccc2)C(c2ccccc2[N+](=O)[O-])NC(=O)N1C (configuration not stated)	8	12	-5	.	-1	9
COC(=O)C1CSC(C(=O)OC)N1C(=O)Nc1ccccc1 (configuration not stated)	-4	-1	1	1	-6	24*
O=C(CSc1nnc(-c2cccnc2)n1Cc1ccco1)Nc1ccc(Cl)cc1	.	5	.	.	.	1
